# The supplement of paper PMC6555819
# Test system: VDR:RXRa (NR concentration 270 nM, RXRa partner concentration 90 nM)
# Assay: PBM binding z-score (relative to random genomic background probes); higher = stronger binding; sequences stand for … in GC…GCGATTGACAGCGTAGAATGAAGG
# Procedure: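 Protein-binding microarray (Agilent 4x180K custom design, double-stranded 60-nt probes: 5' GC cap, 34-nt variable region, 24-nt constant primer region; full probe sequence given). Purified or IVT nuclear receptor:RXRα heterodimers (3:1 NR:RXRα, mostly 270:90 nM) or homodimers were incubated for 1 h in PBS with 2% milk and no ligand, then detected with Alexa488 antibodies. Fluorescence from o1-orientation probes (~5 replicates averaged) was converted to z-scores against 500 random hg19 background probes. Variable regions are seed direct-repeat (DR0–DR5) sites, all their single-nucleotide variants and half-site ablations.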
row,Sequence,PBM binding z-score
1,CGTCCAAGGTCAAGGTCAGTCAAAGAGACTCGAA,4.84
2,CCTACTGGGCCATTCAGAGGTCTTTGATCATATG,-0.301
3,GCTGACGGGTCAAAGGTTATAGCATGAATAGAAT,5.27
4,AGAAAGAGGTTATTAAGATCAGGGAATTGCGGTC,2.57
5,CCGACTGGGGCCAAGGTTACCATACTCAGTACGA,0.63
6,CCCACTGGGGCATAAGGTTACCATAAGCCAGCCC,-0.113
7,CCGAGTAGGTTATGGCGCATTCAGGCAACGGTGA,-0.266
8,CTCGAATGGTCGGTTGAGGTGAGTATACGGATAA,-0.211
9,AGTCAAAGTTCATCTAGATAACGTAAGATATGCT,4.66
10,GCATGTAGGTAATACAAGGTGAAAGTCCGATTGT,0.342
11,TCAGACAGGTGAAGGTAACTCATGTACGCAGTCG,0.532
12,CCAGACAGGTGAAAGGTAGCTCAGTCTGGTACGC,-0.089
13,AGAATGAGGTTACCAAAGATCAGGGCAACGCTTG,1.69
14,AGTCAAAGTTGACTAGGTAACGTAAGATTCAGCT,0.000813
15,TTACCAAGGTGAAGGTCGTTGAGCCCTCTGTAGA,1
16,CGTCCAAGGTTAAAGGTCAGTGAAGAGATGACGG,4.69
17,CCGACTGGGGCCGAAAGGTTACCATACCATCCGG,0.789
18,ACTATTAGTTGACTTAGGGCAACCGTTACGACGC,0.577
19,GCATATACGTAATACAAGGTGAAAGTCCGATTGT,0.232
20,CCGACTGGGGCAAGGTTACCTTAACGCACAGCCA,-0.0796

row,Sequence,PBM binding z-score
1,TCTCGGAGCACACGAAGGTCAGAGCTTTCCAGAG,0.634
2,CCTACTGGGCCATTCAGACGTCATTGATCATATG,-0.521
3,CGAACTAGGTCATCCAGGACAGAGAATACATTGA,4.48
4,CCTTACGGGTCACCCCAGGTTATAGCATCGGAGT,4.91
5,CCGAGTAGGTTATGAGGCATTCAGGCAACGGTGA,-0.286
6,TCACACAGGTGAAGGTAACTCAGGTACGCAGTCG,0.751
7,GGAACGAGGGCAAGTGGATAGCAGAGTTTGATGG,0.391
8,CCTAGTTGGTCAGGGTCACACACGCTATAGGTAC,4.17
9,ACTCGGAGGACAAAGGTCAGAGATACGCCAGTGA,3.38
10,ATATGTAGGCTATCGGGTCATTCAGTTTGCGCAT,4.58
11,CGTCAAAGTTCAAGGTAAGGTAACAGAAAGCAGC,3.7
12,CCTTTCGGGTCACGAGGTTATAGCACGACGAGCG,5.31
13,GCTAGCATGCCATTTGGGTCACTCAATGACGGGC,0.372
14,CGTCCAAGGTCAGAGAGGTCAGTCAATGCCGAGT,7.68
15,ATCTCTAGGTAAAAGTTCAGAGAATCCCGAGGAT,1.43
16,CCGACTGGGGCAAGGTTAACATAACGCACAGCCA,0.295
17,CCTTACGGGACAAGGTTATAGCACGGGTGGTACG,0.416
18,CTCGAAAGGTCGTGCTCAGTTGAGTATACCAAAC,3.59
19,AAAACAGGGTCACTAGGCCAGAGTAGGTACGAAT,4.38
20,TCGAGTAGGTTACCAATGGGGTATTCAGCTTTCT,0.0284
